Compound activity deposited in PubChem by National Center for Advancing Translational Sciences (NCATS).
Most compounds without a hit are left out; they make up all but 14% or so of the library.
MARV entry inh = qHTS for inhibitors of binding or entry into cells for Marburg Virus. Marburg virus pseudotyped entry inhibition, cell reporter. Potency, µM (series often up to 37.8 µM), actives largely listed as inhibitors. hit rate 1.8% among 300,000; calls by dose curve; tested in HEK293 cells
Pf growth 96h = Primary qHTS for delayed death inhibitors of the malarial parasite plastid, 96 hour incubation | hit rate 6.9% among 320,000 | P. falciparum luciferase reporter growth, 96 h | Potency, µM (doses to about 28.7 µM), hits mostly inhibitors
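Infected RBCs, 2% Hct / 0.05% parasitemia final; luciferase-reporter P. falciparum; cpd 96 h, 37 C, 5% CO2; luciferase detection reagent; luminescence.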
HCMV inh = qHTS Assay for inhibitors of the human cytomegalovirus (HCMV) | HFF cells, HCMV-luciferase reporter, 72 h; active compounds read low | activity change, negative = inhibition, % at 57.5 µM | hit rate 4.5% among 410,000; in the data active means activity change below about -60%; inconclusive means no clear call, values can overlap the other calls; inactive means above about -39%
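After 16 h attachment at 37C, HFF cells received test compound and HCMV-luciferase (1 PFU/cell); reporter luminescence read 72 h later, data normalized against buffer-only and known inhibitor Salinomycin.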
Lassa entry inh = qHTS for Inhibitors of binding or entry into cells for Lassa Virus | Lassa virus pseudotype entry inhibition, cell reporter | Potency, µM (doses to about 37.9 µM), usual class: inhibitors | hit rate 1.2% among 300,000 | AID 540256, 2011; calls by dose curve; tested in HEK293 cells; further: nearly all actives have a fitted effect of over 50% in size
HCV inh = qHTS Assay for Inhibitors of Hepatitis C Virus (HCV); hit rate 3.4% among 340,000; Huh7.5.1 HCVcc-Cre infection, luciferase reporter, 44 h; Potency, µM (top dose mostly 41.8 µM), usual class: inhibitors
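Seed cells (1,000/well) for 4 h; treat with compound and infect with HCVcc-Cre, moi about 0.5. Incubate 44 h, then detect luciferase activity.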
Pf growth 48h = Primary qHTS for delayed death inhibitors of the malarial parasite plastid, 48 hour incubation. AID 504832, 2011. hit rate 5.9% among 310,000. Potency, µM (highest dose often 28.7 µM), usual class: inhibitors. P. falciparum luciferase growth in erythrocytes, 48 h
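Read-out is firefly luciferase luminescence from an integrated reporter in P. falciparum, so falling signal marks reduced parasite growth. Infected erythrocytes were at 2% hematocrit and 0.1% parasitemia (final) in Albumax-supplemented RPMI 1640.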
A number is an active result; 0 = inactive; ? = inconclusive; - = not tested or not shown; [ ] = dose if it differs, or a comment. Unless noted, the call rests on the fitted dose curve; in most records, active means well fitted inhibition curve with a large enough effect; inconclusive means small, poorly fitted or top-dose-only effect, or another doubt; inactive means no such curve, though single readings can be large or run the other way.

SMILES | MARV entry inh | Pf growth 96h | HCMV inh | Lassa entry inh | HCV inh | Pf growth 48h
CCOC(=O)CN1C(=O)[C@]2(OC[C@@H]3Cc4ccccc4[C@H]3C=C2C)c2ccccc21 | 0 | - | - | - | - | -
Cc1ccc2cc(-c3noc(C4CCCCC4)n3)c(=O)[nH]c2c1 | - | 0 | 0 | - | 0 | 0
O=C(Cc1c[nH]c2ccccc12)N/N=C/c1ccccc1O | - | 0 | 0 | - | ? | ?
Cc1noc(/C=C/N(C)C)c1S(=O)(=O)N1CCCC(C(=O)N2CCCCC2)C1 (stereo not given) | - | 0 | 0 | - | 0 | 9.28µM
CCc1nc(N2CCCC2)c(C#N)c2c1CCCC2 | 0 | - | -80 | 0 | 0 | 0
Cn1c(=O)c2c(ncn2CC2OCCO2)n(C)c1=O | - | 0 | 0 | - | 0 | 0
Cc1cccc(NC(=O)Cn2c(=O)n(CCc3ccccc3)c(=O)c3ccccc32)c1 | 0 | - | 0 | 0 | - | -
COC(=O)c1ccc(CN2CCC(Oc3ccc(C(=O)N4CCCCC4)cc3)CC2)cc1 | ? | - | 0 | 0 | ? | -
CN(CCOc1ccc(-c2ccn(S(=O)(=O)c3c(Cl)cccc3Cl)n2)cc1)c1ccccn1 | 0 | 2.6µM | 0 | 0 | 0 | ?
CCc1ccc(/C=C2\SC(=S)N(CCCC(=O)Nc3ccccn3)C2=O)cc1 | ? | 0 | -103 | 11µM | 0 | ?
CCOC(=O)C1=NNC(C(=O)c2ccccc2)C1c1ccc(C)cc1 (stereo not given) | - | 2.1µM | 0 | - | 0 | 1.7µM
Cc1c(N=C2C=C(Br)C(=O)C(Br)=C2)c(=O)n(-c2ccccc2)n1C | 0 | ? | 0 | 0 | 0 | 0
CC(C)(C)n1nnnc1C(c1cccnc1)N1CCN(c2ccccc2)CC1 (stereo not given) | 0 | 0 | 0 | 0 | 0 | ?
CCOc1cc(CNCc2ccc(C(=O)O)cc2)ccc1OC | ? | 0 | 0 | 0 | 0 | 0
CN=c1sc(C(=O)Nc2ccccc2)c(C)n1C | ? | 0 | 0 | ? | 0 | 0
COc1cccc(-c2cn3c(n2)sc2cc(C(=O)NCCCc4ccccc4)ccc23)c1 | - | - | - | 0 | - | -
O=C(NC(=S)NC1CCS(=O)(=O)C1)c1ccccc1Br (stereo not given) | 0 | 5.9µM | 0 | 0 | 0 | 0
Cc1cc(C)n(-c2nc(NCC3CCCO3)c3c4c(sc3n2)COC(C)(C)C4)n1 (stereo not given) | ? | 2.3µM | 0 | ? | ? | -
COc1ccccc1NS(=O)(=O)c1cc(NC(=O)c2cccc(S(=O)(=O)N(C)C)c2)ccc1N1CCOCC1 | 0 | 1.47µM | 0 | 0 | ? | 2.33µM
CCn1c(N2CCN(C(c3ccccc3)c3ccccc3)CC2)nc2c1c(=O)[nH]c(=O)n2C | - | - | 0 | - | 0 | -
Cc1cccc(NC(=O)CSc2cc(C)c3ccccc3n2)c1 | 2.2µM | - | -74 | ? | - | -
Cc1nc2scc(C)n2c(=O)c1S(=O)(=O)Nc1ccc(N2CCOCC2)c(Cl)c1 | 0 | 9.3µM | ? | 0 | ? | 0
CCN(CC)C(=O)/C(C#N)=C/c1cc(O)c(O)c([N+](=O)[O-])c1 | - | ? | - | - | - | 0
C=CCn1c(SC(C)C(=O)NCc2ccc3c(c2)OCO3)nc2scc(-c3ccccc3)c2c1=O (stereo not given) | 0 | 6.6µM | 0 | ? | ? | ?
c1ccc(CCc2cc3ccccc3[nH]2)cc1 | - | ? | 0 | - | 0 | 0
SMILES | MARV entry inh | Pf growth 96h | HCMV inh | Lassa entry inh | HCV inh | Pf growth 48h
COc1cc(SC)ccc1C(=O)N1CCN(c2ccccc2)CC1 | 0 | 0 | 0 | 12.6µM | 0 | 0
CC(C)c1ccc(OCC(=O)NCC(c2ccc(Cl)cc2)N2CCOCC2)cc1 (stereo not given) | ? | - | 0 | 0 | - | -
CNC(=O)C1CCN(C(=O)N2CC(C)Oc3ccc(Cl)cc32)CC1 (stereo not given) | - | - | 0 | ? | - | -
CC(Oc1ccc(F)cc1)C(=O)Nc1ccccc1C(=O)N1CCCCC1 (stereo not given) | - | 0 | 0 | - | 0 | 0
CN(C)CCCNc1nc2cc(-c3ccn[nH]3)sc2c(=O)n1C | - | - | 0 | - | - | -
C=CCn1c(C)cc(C(=O)COC(=O)c2ccc3c(c2)NC(=O)CS3)c1C | 11µM | 0 | ? | ? | ? | 0
CCC(=O)Nc1cc(-c2cn3cccnc3n2)ccc1OC | - | - | 0 | 0 | - | -
Cc1nn(C)c(C)c1S(=O)(=O)N1CCC(C(=O)NC2CCCCCC2)CC1 | 0 | 5.22µM | ? | - | 0 | 0
CCCOc1ccc(CC(=O)NNC(=S)Nc2ccccc2)cc1Br | 0 | 0 | 0 | 0 | 0 | 0
COc1ccc(OCc2cc(C(=O)NC3CCc4ccccc43)no2)c(Cl)c1 (stereo not given) | 0 | 10µM | 0 | 0 | 0 | 0
CCN1CCN(Cc2ccc(NC(=O)c3ccc(C)c(NC(=O)c4csc(-c5ccncc5)n4)c3)cc2C(F)(F)F)CC1 | - | 0.928µM | ? | - | ? | 1.65µM
O=C(NC1CCCC1)C(c1ccccn1)N(C(=O)c1csnn1)c1ccccc1Br (stereo not given) | 0 | 2.1µM | 0 | 0 | 0 | 0
Cc1nn(-c2ccccc2)c2nc(-c3ccccc3)cc(C(=O)N3CCOCC3)c12 | ? | 2.1µM | 0 | 0 | ? | 0
COC(=O)Cn1c(=NC(=O)c2cc(-c3cccs3)nc3ccccc23)sc2cc(S(N)(=O)=O)ccc21 | ? | ? | 0 | ? | ? | ?
Cc1cccc(CNc2ncnc3[nH]ncc23)c1 | 0 | - | 0 | 0 | 0 | -
CC(C)NC(=O)N(C)C[C@@H]1OCc2cn(nn2)CCCC(=O)N([C@@H](C)CO)C[C@H]1C | - | - | 0 | - | - | -
Cc1ccc(S(=O)(=O)/N=C2/C=C(Sc3ncn[nH]3)C(=O)c3ccccc32)cc1 | ? | 0 | - | 2.91µM | 3.98µM | 1.47µM
COc1cc(C)ccc1Oc1ccc2c(-c3ccccc3)noc2n1 | - | - | 0 | - | - | -
COc1ccccc1NS(=O)(=O)c1cc(NC(=O)c2cnccn2)ccc1N1CCOCC1 | - | ? | 0 | - | 0 | 11.7µM
CCCSc1ncc(Cl)c(C(=O)Nc2scc(-c3ccc(C)cc3)c2C(=O)OCC)n1 | 0 | - | 0 | 0 | - | -
CCOC(=O)c1c(NC(=O)CSc2ncccn2)sc2c1CCN(Cc1ccccc1)C2 | 16µM | 7.4µM | 0 | ? | ? | ?
CC1(C)C(=O)Nc2ccccc2N1C(=O)COC(=O)c1cc(Cl)cc(Cl)c1 | - | - | 0 | - | 0 | -
Cc1ccc(C)c(NC(=O)CSc2ccc3nc(-c4ccccc4)cn3n2)c1 | - | - | 0 | 0 | - | -
